An excerpt weighted towards active compounds, which were near 7.2% of everything screened.
FLuc inh = Photinus pyralis luciferase inhibition | purified P. pyralis luciferase, luminescence, biochemical | P08659 | Potency, µM (series often up to 115 µM), most hits filed as inhibitors | 76,000 compounds, 2.5% hits | AID 1347043; note: nearly all actives have a fitted effect of over 65% in size
Target sequence (P08659 whole entry, looked up): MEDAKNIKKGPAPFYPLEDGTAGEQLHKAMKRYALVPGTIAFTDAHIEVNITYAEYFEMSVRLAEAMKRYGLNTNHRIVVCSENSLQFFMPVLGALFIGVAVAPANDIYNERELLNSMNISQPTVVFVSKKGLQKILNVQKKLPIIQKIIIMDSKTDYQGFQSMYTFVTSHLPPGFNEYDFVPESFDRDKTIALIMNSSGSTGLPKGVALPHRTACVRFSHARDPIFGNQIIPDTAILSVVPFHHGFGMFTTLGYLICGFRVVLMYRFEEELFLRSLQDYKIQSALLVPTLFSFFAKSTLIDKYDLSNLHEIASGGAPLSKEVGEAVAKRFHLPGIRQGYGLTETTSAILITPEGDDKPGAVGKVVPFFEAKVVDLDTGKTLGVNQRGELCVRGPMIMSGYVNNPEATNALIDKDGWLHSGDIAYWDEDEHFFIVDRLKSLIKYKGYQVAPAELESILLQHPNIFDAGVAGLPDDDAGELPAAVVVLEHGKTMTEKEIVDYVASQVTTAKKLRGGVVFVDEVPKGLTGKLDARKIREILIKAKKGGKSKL
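Inhibitors were tested against purified firefly luciferase in a biochemical, low-substrate format (both substrates at 10uM) and luminescence measured with a CCD imager.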
HEK293 viab = counter-screen for SNCA expression inhibitors: cell viability; HEK-293-SNCA-luc viability, GF-AFC fluorescence, 24 h; Potency, µM (doses to about 57.1 µM), inactives show at the top dose activity change, negative = cytotoxicity, most hits filed as cytotoxic; 150,000 compounds, 0.12% hits; AID 1671193;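 note: 0% = DMSO-treated cells and -100% = medium-only wells without cells; nearly all actives have a fitted effect of over 30% in size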
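HEK-293-SNCA-luc cells (1500/well) plated 24 h, then exposed 24 h to a dilution series; GF-AFC added 30 min at 37C, fluorescence 405/540 nm; normalised to medium-only and DMSO wells, Hill fit.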
SNCA expr inh = reduces expression of the alpha-synuclein gene. HEK-293 SNCA-luciferase knock-in, luminescence, 24 h. Potency, µM (series often up to 57.2 µM), for inactives: at the top dose activity change, negative = inhibition, usual class: inhibitors. 140,000 compounds, 0.17% hits. AID 1671194;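 note: plate controls were DMSO cells for no effect and cell-free wells for full effect; nearly all actives have a fitted effect of over 45% in size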
3T3 cytotox = kills NIH 3T3 cells; NIH 3T3 viability, CellTiter-Glo ATP luminescence, 48-72 h; Potency, µM (top dose mostly 96.7 µM), for inactives: at the highest dose activity change, negative = cytotoxicity, usual class: inhibitors; 94,000 compounds, 4.3% hits; note: nearly all actives have a fitted effect of over 55% in size
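Mouse fibroblast NIH 3T3 cells, 400 per well, received compound via pintool and were incubated for 48 or 72 hr prior to CellTiter-Glo ATP luminescence measurement.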
hNpr1 antagonist = human Npr1 receptor antagonism | HEK293 hNpr1 GloSensor cGMP, ANP-stimulated luminescence | Potency, µM (doses to about 46.3 µM), for the others: at the top dose activity change, negative = inhibition, most hits filed as inhibitors | 76,000 compounds, 1.6% hits | AID 1347048; calls by dose curve; note: nearly all actives have a fitted effect of over 60% in size
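Compound pre-incubated 30 min at room temperature on GloSensor-loaded HEK293 cells stably carrying hNpr1 and the pGS-40F cGMP biosensor. Stimulation uses hNppA at 0.1 nM final; luminescence is taken at baseline and 20 min post-agonist.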
HEK293 tox = cytotoxic compounds in HEK 293 cells. HEK 293 viability, ATP luminescence (CellTiter-Glo), 48-72 h. Potency, µM (titrated, usually from 115 µM), for the others: top-dose activity change, negative = cytotoxicity, hits mostly inhibitors. 94,000 compounds, 6.6% hits; note: nearly all actives have a fitted effect of over 60% in size
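Cytotoxicity was scored by loss of ATP-coupled luminescence (CellTiter-Glo) in HEK 293 cells. Compound treatment ran 48 or 72 hr at 37 degree Celsius, 5% CO2, 95% humidity.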
* = called active by the depositor; i = inactive; ? = inconclusive; · = not tested or not shown; ! = not active in a repeat; [ ] = another dose, or the depositor's remark. Unless noted, calls come from the whole dose curve; as a rule, active = well fitted curve in the direction sought with a large enough effect; inconclusive = small, poorly fitted or top-dose-only effect, or another doubt; inactive = no such curve, though single readings can be large; an effect the other way counts as inactive or inconclusive. Unless noted, % is set by controls: 0 for no effect and ±100 for the full control effect; potency is the fitted concentration of half-maximal effect.

SMILES	FLuc inh	HEK293 viab	SNCA expr inh	3T3 cytotox	hNpr1 antagonist	HEK293 tox
Cc1nc(-c2cccs2)cc([C@H]2CN3CC[C@H]2C[C@@H]3COC(=O)NC2CCCCC2)n1	i	0.8%	?	44.7µM*	2.4%	44.7µM*
Cc1nc(-c2ccco2)cc([C@H]2CN3CC[C@H]2C[C@@H]3CNC(=O)NC2CCCCC2)n1	i	-15.3%[87.6 µM]	-5.0%[87.6 µM]	100µM*	0.5%[70.6 µM]	?
Cn1nc(-c2ccccc2)cc1[C@H]1CN2CC[C@H]1C[C@@H]2CNS(=O)(=O)Cc1ccccc1	i	-1.9%	4.6%	79.4µM*	5.7%	79.4µM*
CN1CCNc2cc(Nc3ccncc3)ncc2C1	i	-14.8%[87.6 µM]	-3.9%[87.6 µM]	?	6.8%[70.6 µM]	?
Cc1nc(-c2ccc(F)cc2)cc([C@H]2CN3CC[C@H]2C[C@@H]3CNS(=O)(=O)Cc2ccccc2)n1	i	2.2%	2.6%	79.4µM*	3.5%	35.5µM*
CCOCCCNC(=O)N1[C@H]2CC[C@@H]1c1cnc(-c3ccc(F)cc3)nc1C2	i	-5.5%	?	?	?	?
COc1cc2c(cc1CCc1ccccc1)N(C(=O)CC(C)C)CC21CCN(C(C)=O)CC1	i	-18.1%	-4.5%	?	2.1%	?
Cn1nc(-c2ccc3ccccc3c2)cc1[C@H]1CN2CC[C@H]1C[C@@H]2CNS(=O)(=O)c1cccs1	?	4.8%	-11.8%	20µM*	-3.8%	?
Cc1nc(-c2ccco2)cc([C@H]2CN3CC[C@H]2C[C@@H]3CNC(=O)C2CCCCC2)n1	i	-8.5%[87.6 µM]	-8.0%[87.6 µM]	?	?	?
O=C(O)C1=NOC2CN(Cc3ccncc3)CC12 (centres undefined)	·	-11.2%[87.6 µM]	-5.7%[87.6 µM]	4.1%[174 µM]	·	4.9%[230 µM]
COc1ccc(CC(=O)N2CC3(CCN(C)CC3)c3cc(OC)c(OCc4ccccc4)cc32)cc1	i	?	2.7%	?	6.5%	31.6µM*
Cc1nc(-c2ccccc2Br)cc([C@H]2CN3CC[C@H]2C[C@@H]3CNS(=O)(=O)c2cccs2)n1	i	-8.1%	-21.3%	79.4µM*	4.0%	79.4µM*
Cc1noc(C)c1Cc1ccc(C(=O)N2[C@H]3CC[C@@H]2c2cnc(-c4ccccc4)nc2C3)o1	i	-17.0%	0.7%	?	?	39.8µM*
CSc1cccc(NC(=O)NC[C@H]2C[C@@H]3CCN2C[C@@H]3CN2CCSCC2)c1	i	-12.0%[87.6 µM]	-5.5%[87.6 µM]	100µM*	0.8%[70.6 µM]	?
COc1cccc([C@@H]2CCN(Cc3[nH]c4ccccc4c3C)C[C@H]2O)c1	i	-10.4%	-5.0%	?	2.5%	?
O=C1Nc2ccccc2C12CCN(Cc1ccc(F)cc1)CC2	·	-6.0%	?	-6.9%	·	?
COc1cc2c(cc1OCc1ccccc1)N(C(=O)COc1ccccc1C(N)=O)CC21CCN(C)CC1	i	?	?	22.4µM*	4.4%	39.8µM*
CC(C)(O)c1cn(C[C@H]2C[C@@H]3CCN2C[C@@H]3C(=O)Nc2ccccc2)nn1	i	-3.0%[87.6 µM]	?	-12.3%[174 µM]	1.0%[70.6 µM]	1.4%[172 µM]
CN(CCc1ccccn1)C[C@H]1CN2CC[C@H]1C[C@@H]2CNC(=O)Nc1ccccc1	i	6.3%[87.6 µM]	13.5%[87.6 µM]	-7.1%[174 µM]	-1.1%[70.6 µM]	i
Cc1[nH]nc2ccc(-c3cncc(OC[C@@H](N)Cc4c[nH]c5ccccc45)c3)cc12	·	19.2µM*!	0.108µM*	·	·	·
CC(C)(C)c1ccc(-c2cn(C[C@H]3CC4CCN3C[C@@H]4C(=O)NC3CCCCC3)nn2)cc1 (some centres undefined)	i	-24.3%	37.8%	?	-0.8%	31.6µM*
Cc1nc(-c2ccccc2)cc([C@H]2CN3CC[C@H]2C[C@@H]3CNS(C)(=O)=O)n1	i	2.7%[87.6 µM]	?	?	-9.0%[70.6 µM]	-21.2%[172 µM]
c1cc2nc(C3CCCNC3)[nH]c2cn1 (centres undefined)	i	6.2%[87.6 µM]	8.9%[87.6 µM]	-11.3%[174 µM]	-10.6%[70.6 µM]	-6.9%[230 µM]
CCNC(=O)NC[C@H]1C[C@@H]2CCN1C[C@@H]2c1cc(-c2ccc(N(C)C)cc2)nc(C)n1	i	-15.8%[87.6 µM]	-7.9%[87.6 µM]	100µM*	7.1%[70.6 µM]	100µM*
COc1ccc(C(=O)N2[C@H]3CC[C@@H]2c2cnc(-c4ccc(F)cc4)nc2C3)cc1F	i	3.8%	32.9%	-11.2%	?	-0.4%
SMILES	FLuc inh	HEK293 viab	SNCA expr inh	3T3 cytotox	hNpr1 antagonist	HEK293 tox
C#C[C@H]1CN2CC[C@H]1C[C@@H]2COC(=O)Nc1ccc(C(C)(C)C)cc1	i	2.9%[87.6 µM]	-1.0%[87.6 µM]	79.4µM*	-0.8%[70.6 µM]	?
O=C(Cc1cccc(F)c1)N1[C@H]2CC[C@@H]1c1cnc(-c3ccc(F)cc3)nc1C2	i	-6.9%	?	?	-28.6%	?
Cc1nc(-c2ccc(C(F)(F)F)cc2)cc([C@H]2CN3CC[C@H]2C[C@@H]3CNS(C)(=O)=O)n1	i	4.8%	2.7%	39.8µM*	0.9%	?
C#C[C@H]1CN2CC[C@H]1C[C@@H]2CNC(=O)Nc1cccc(C(F)(F)F)c1	i	-6.3%[87.6 µM]	3.9%[87.6 µM]	?	-1.7%[70.6 µM]	?
Cc1ncccc1C(=O)N1[C@H]2CC[C@@H]1c1cnc(-c3ccc(F)cc3)nc1C2	i	4.7%	14.4%	?	-29.3%	?
COc1cc2c(cc1OCc1ccccc1)N(C(=O)Cc1ccc3c(c1)OCO3)CC21CCN(C)CC1	i	2.4%	?	?	6.5%	79.4µM*
COc1cc2c(cc1Oc1ccccc1)NC(=O)C21CCN(Cc2ccccn2)CC1	i	?	?	?	-17.2%[70.6 µM]	56.2µM*
Cc1ncc2c(n1)C[C@@H]1CC[C@H]2N1C(=O)CCCc1ccccc1	i	0.0%	-11.6%	-5.3%	3.6%	i
CCC(CC)c1cc([C@H]2CN3CC[C@H]2C[C@@H]3CNC(=O)c2ccccc2)nc(-c2ccncc2)n1	i	-13.0%	-1.2%	-43.1%	-12.3%	?
COc1ccc(NC(=O)N2[C@H]3CC[C@@H]2c2cnc(C)nc2C3)c(C)c1	i	-9.2%	5.6%	-5.3%	2.5%	i
CCNC(=O)NC[C@H]1C[C@@H]2CCN1C[C@@H]2c1cc(-c2ccccc2)nc(C)n1	i	-14.3%[87.6 µM]	-1.6%[87.6 µM]	?	1.8%[70.6 µM]	?
COc1ccc(C(=O)NC[C@H]2C[C@@H]3CCN2C[C@@H]3c2cc(-c3ccc(N(C)C)cc3)nc(C)n2)cc1	i	-22.3%	?	39.8µM*	-5.7%	25.1µM*
